Sampled rows, rich in hits. Any-hit rate of the full collection: about 13%.
Pf growth 96h = P. falciparum growth inhibition at 96 hours; P. falciparum luciferase reporter growth, 96 h; Potency, µM (highest dose often 28.7 µM), for the others: at the highest dose activity change, negative = inhibition, usual class: inhibitors; 320,000 tested, 6.9% active; further: potency means the concentration at half of the fitted maximal effect; on the % scale 0 is the no-effect control and ±100 the full control effect
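Parasite growth measured via integrated firefly luciferase reporter in P. falciparum. Infected erythrocytes at 2% hematocrit, 0.05% parasitemia final were treated 96 hours at 37 C under 5% CO2, and luminescence was read.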
Pf growth 48h = inhibits P. falciparum growth in the first generation, 48 h; P. falciparum luciferase growth in erythrocytes, 48 h; 310,000 tested, 5.9% active; Potency, µM (titrated, usually from 28.7 µM), for inactives: at the highest dose activity change, negative = inhibition, actives largely listed as inhibitors; further: potency means the concentration at half of the fitted maximal effect; on the % scale 0 is the no-effect control and ±100 the full control effect
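Cell-based growth assay: transgenic P. falciparum expressing firefly luciferase, cultured in red cells within RPMI 1640 containing 0.5% w/v Albumax, 24 mM bicarbonate and gentamycin. A drop in luciferase activity indicates inhibition.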
HCMV antiviral = blocks human cytomegalovirus replication. HFF cells, HCMV-luciferase reporter, 72 h; hits give low values. activity change, negative = inhibition, % at 57.5 µM. 410,000 tested, 4.5% active; in the data active means activity change below about -60%; inconclusive means no clear call, values can overlap the other calls; inactive means above about -39%; further: on the % scale 0 is the no-effect control and ±100 the full control effect
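Two compound doses tested in HFFs infected with HCMV-luciferase, MOI 1 PFU/cell, 72 h at 37C. Lysate luminescence read with OneGlo; data normalized against buffer-only and 10uM Salinomycin inhibitor controls.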
HCV inh = blocks hepatitis C virus | Huh7.5.1 HCVcc-Cre infection, luciferase reporter, 44 h | Potency, µM (top dose mostly 41.8 µM), for inactives: at the highest dose activity change, negative = inhibition, most hits filed as inhibitors | 340,000 tested, 3.4% active | AID 651820; further: potency means the concentration at half of the fitted maximal effect; on the % scale 0 is the no-effect control and ±100 the full control effect
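After 44 h co-culture of compound, cells and HCVcc-Cre (~0.5 moi), substrate is added for 15 min at room temperature and luciferase measured over 15 sec. Cells were seeded at 1,000/well and pre-cultured 4 h.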
HCV confirm = confirmation of hepatitis C virus inhibitors. shares compounds with HCV inh. HCVcc-Cre infectious virus cell assay, luciferase, inhibition. Potency, µM (highest dose often 41.8 µM), without a hit: top-dose activity, negative = inhibition, hits mostly inhibitors. 640 tested, 78% active. AID 720575; further: potency means the concentration at half of the fitted maximal effect; nearly all actives have a fitted effect of over 80% in size
HCV host tox = host cell cytotoxicity counter-screen for HCV inhibitors; shares compounds with HCV inh; HCV host cell line cytotoxicity counterscreen; Potency, µM (doses to about 41.8 µM), for inactives: at the highest dose activity change, negative = cytotoxicity, usual class: inhibitors; 640 tested, 22% active;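 further: potency means the concentration at half of the fitted maximal effect; 44 h compound exposure; on the % scale 0 is the no-effect control and ±100 the full control effect; nearly all actives have a fitted effect of over 55% in size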
* = called active by the depositor; [ ] = dose if it differs, or a comment. Unless noted, the call rests on the fitted dose curve; in most records, active means well fitted curve in the direction sought with a large enough effect; inconclusive means small, poorly fitted or top-dose-only effect, or another doubt; inactive means no such curve, though single readings can be large; an effect the other way counts as inactive or inconclusive.

Screening C=C(CN(C)C)C(=O)c1cc(C)ccc1C returned HCMV antiviral -99*, HCV inh inconclusive, HCV confirm 8.9µM* and HCV host tox 7.9µM*.
`CN(C)CCCNc1cc(C(C)(C)C)nc2c(-c3ccccc3)cnn12` gave Pf growth 96h inconclusive, Pf growth 48h 32%, HCMV antiviral -1 and HCV inh inconclusive.
Nc1nc(Cl)cc(N2CCC(c3cc(-c4ccc(Cl)cc4)n[nH]3)CC2)n1 was read as Pf growth 96h inconclusive, Pf growth 48h inconclusive, HCMV antiviral -104*, HCV inh 4µM*, HCV confirm 11µM* and HCV host tox inconclusive.
For CCOC(=O)c1ccc(NC(=O)CC2C(=O)N(c3ccc(F)cc3)C(=O)N2Cc2ccc(C)cc2)cc1 (configuration not stated) the results were HCMV antiviral -8.
Screening CC(=O)N(C)c1ccc(OCC(O)Cn2c3ccc(Cl)cc3c3cc(Cl)ccc32)cc1 (configuration not stated) returned Pf growth 96h inconclusive, Pf growth 48h inconclusive, HCV inh 0.89µM*, HCV confirm 4µM* and HCV host tox 28µM*.
CCc1cccc(NC(=O)c2ccc(NC(=O)N3CCSc4ncccc43)cc2)c1 was read as HCMV antiviral 0.
For COc1cc2c(C(F)(F)F)c(-c3ccsc3)oc(=O)c2cc1OC the results were HCMV antiviral -9 and HCV inh 5%.
`COc1ccc(-c2ccc3oc(-c4ccc(OC)cc4)c(C#CCCO)c3c2)cc1` gave HCMV antiviral 18, HCV inh 1.1µM*, HCV confirm 2.2µM* and HCV host tox 15%.
`S=c1[nH]c2ccc3ccccc3c2[nH]1` gave Pf growth 96h inconclusive, Pf growth 48h 21%, HCMV antiviral -5 and HCV inh 17%.
Screening COc1ccc(NC(=O)Cc2c(C(=O)O)[nH]c3ccccc23)cc1OC returned HCMV antiviral 15.
Screening COc1cc(/C=N/NC(=O)c2ccc(CN3C(=O)c4cccc5cccc3c45)cc2)cc(OC)c1O returned Pf growth 96h inconclusive, Pf growth 48h 8.3µM*, HCMV antiviral -33, HCV inh inconclusive, HCV confirm inconclusive and HCV host tox -9%.
CCc1ccccc1NC(=O)c1cc(C)no1 was read as Pf growth 96h 16%, Pf growth 48h -21%, HCMV antiviral inconclusive and HCV inh 12%.
CCOc1ccc(C(=O)N[C@H](C(=O)Nc2ccc(OC)c(S(=O)(=O)N3CCOCC3)c2)C(C)C)cc1 was read as Pf growth 96h inconclusive, Pf growth 48h inconclusive, HCMV antiviral -26 and HCV inh -19%.
`CCN1CCN(c2ccc(NC(=O)c3cccc(OCc4ccccc4)c3)cc2)CC1` gave Pf growth 96h -102%, HCMV antiviral -15, HCV inh 4.5µM*, HCV confirm 8.9µM* and HCV host tox 7%.
O=C(COC(=O)c1cncc(Br)c1)Nc1nc(-c2ccc(F)cc2)cs1 was read as Pf growth 96h 43%, Pf growth 48h 58%, HCMV antiviral 17 and HCV inh -28%.
For O=C(CSc1nc2ccccc2c(=O)n1CCC(=O)NC1CCCCC1)Nc1ccccc1Cl the results were HCMV antiviral 9.
`CCc1ccc(C(=O)CC2(O)C(=O)N(CCc3ccccc3)c3ccc(Cl)cc32)cc1` (configuration not stated) gave HCMV antiviral -28.
`Cc1cccc(Nc2ncccc2C(=O)O)c1C` gave Pf growth 96h 22%, Pf growth 48h 22%, HCMV antiviral 65 and HCV inh 15%.
Screening Cc1cccc(NC(=O)CCn2nc(-c3ccccc3)c3ccccc3c2=O)c1 returned HCMV antiviral 12.
COC(=O)C(c1ccccc1)(c1cn(C)c2ccccc12)C(Nc1ccccc1)c1ccc(C)cc1 (configuration not stated) was read as HCMV antiviral -11.
CCCN1[C@@H]2c3cccc(=O)n3C[C@H]1[C@H](CO)[C@H]2C(=O)NC1Cc2ccccc2C1 was read as HCMV antiviral -10.
`O=[N+]([O-])c1cc2c(cc1[N+](=O)[O-])OCCOCCOCCOCCO2` gave Pf growth 96h -17%, Pf growth 48h -15%, HCMV antiviral 90, HCV inh 6.3µM*, HCV confirm inconclusive and HCV host tox -15%.
`Fc1ccccc1Nc1nc(-c2ccncc2)nc2ccccc12` gave Pf growth 96h inconclusive, Pf growth 48h inconclusive, HCMV antiviral 35, HCV inh 2.2µM*, HCV confirm 8.9µM* and HCV host tox 30%.
For CNCCOc1ccc(Cl)c(Cl)c1 the results were Pf growth 96h -12%, Pf growth 48h 8%, HCMV antiviral -20, HCV inh inconclusive, HCV confirm -17% and HCV host tox 43%.
`O=C(Cc1ccc(Cl)cc1)NC(=S)Nc1ccccc1N1CCOCC1` gave Pf growth 96h 86%, Pf growth 48h -6%, HCMV antiviral 6 and HCV inh inconclusive.
For Cc1cc(=O)c(C(=O)O)nn1-c1ccc(Cl)cc1 the results were Pf growth 96h 101%, Pf growth 48h 31%, HCMV antiviral -5 and HCV inh 16%.
Nc1ccc2c(c1)C(=O)c1ccc(Br)cc1-2 was read as HCMV antiviral 45, HCV inh inconclusive, HCV confirm -20% and HCV host tox -10%.
For Oc1ccccc1Nc1nc(-c2ccccc2)c2cc(Cl)ccc2n1 the results were HCMV antiviral -27.
Screening COCCCN1C(=O)c2[nH]nc(-c3ccccc3O)c2C1c1ccc(OC)cc1 (configuration not stated) returned HCMV antiviral 35.
For COc1ccc(-n2cc(-c3ccc(C)cc3)[n+]3c2SCC3)cc1 the results were Pf growth 96h inconclusive, Pf growth 48h 0.59µM*, HCMV antiviral -102*, HCV inh inconclusive, HCV confirm 13µM* and HCV host tox 13µM*.
O=C(Cc1ccc(Cl)cc1Cl)Nc1ccncc1Cl was read as Pf growth 96h 1%, Pf growth 48h -6%, HCMV antiviral -90*, HCV inh 7.9µM*, HCV confirm 7µM* and HCV host tox 10µM*.

Compound activity: PubChem BioAssay, National Center for Advancing Translational Sciences (NCATS)
